KDM4E inh: qHTS Assay for Inhibitors of Human Jumonji Domain Containing 2E (JMJD2E). JMJD2E catalytic domain, FDH-coupled NADH fluorescence (FDH is formaldehyde dehydrogenase). Potency, µM (top dose mostly 57.1 µM), for inactives: at the highest dose activity change, negative = inhibition, most hits filed as inhibitors. actives 1.6% (n = 230,000); active = well fitted inhibition curve with a large enough effect, not every such curve was filed as active; inconclusive = small, poorly fitted or top-dose-only effect, or another doubt; inactive = no such curve, though single readings can be large or run the other way;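 also: potency is read from the fitted curve at half-maximal effect; 0% = wells with enzyme and -100% = buffer wells without enzyme; nearly all actives have a fitted effect of over 50% in size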
L3MBTL1 block: qHTS Assay for the Inhibitors of L3MBTL1; actives 0.66% (n = 230,000); Potency, µM (top dose mostly 57.1 µM), for inactives: at the highest dose activity, negative = inhibition, hits mostly inhibitors; Lethal(3)malignant brain tumor-like protein 1 (Homo sapiens), Q9Y468; AlphaScreen L3MBTL1–H3K9me1 peptide binding; AID 485360, 2010; also: potency is read from the fitted curve at half-maximal effect; % is scaled to controls: 0 for no effect and ±100 for the full control effect; nearly all actives have a fitted effect of over 60% in size
Target sequence (Q9Y468 whole entry, looked up): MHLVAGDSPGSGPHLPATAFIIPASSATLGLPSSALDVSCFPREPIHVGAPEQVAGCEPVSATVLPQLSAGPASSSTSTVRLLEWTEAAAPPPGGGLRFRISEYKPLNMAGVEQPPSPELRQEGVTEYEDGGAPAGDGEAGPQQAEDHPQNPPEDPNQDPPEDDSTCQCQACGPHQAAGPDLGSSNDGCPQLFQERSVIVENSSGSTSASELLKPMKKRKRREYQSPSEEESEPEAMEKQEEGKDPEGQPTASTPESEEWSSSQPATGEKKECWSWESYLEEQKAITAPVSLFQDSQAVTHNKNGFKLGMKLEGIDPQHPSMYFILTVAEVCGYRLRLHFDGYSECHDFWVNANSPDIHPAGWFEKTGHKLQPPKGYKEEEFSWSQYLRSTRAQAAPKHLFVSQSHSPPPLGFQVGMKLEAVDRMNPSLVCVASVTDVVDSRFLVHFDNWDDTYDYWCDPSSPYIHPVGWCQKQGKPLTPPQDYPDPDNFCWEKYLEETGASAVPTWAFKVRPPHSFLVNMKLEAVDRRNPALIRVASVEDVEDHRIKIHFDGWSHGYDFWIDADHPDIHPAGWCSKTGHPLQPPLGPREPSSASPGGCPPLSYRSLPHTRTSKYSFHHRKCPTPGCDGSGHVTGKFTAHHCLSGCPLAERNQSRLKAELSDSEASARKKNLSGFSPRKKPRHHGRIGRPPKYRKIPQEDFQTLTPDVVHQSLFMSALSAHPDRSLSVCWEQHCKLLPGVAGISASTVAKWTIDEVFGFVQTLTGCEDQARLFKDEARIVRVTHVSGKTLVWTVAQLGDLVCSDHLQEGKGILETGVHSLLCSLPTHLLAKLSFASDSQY
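AlphaScreen proximity signal between nickel-chelate acceptor and streptavidin donor beads (final 10 ug/mL) reports binding of 50 nM L3MBTL1 to 75 nM biotin-H3 K9me1 peptide; complex incubated with compounds 30 min at room temperature; cefsulodin titration as control.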
JMJD2A Tudor: qHTS Assay for Inhibitors of JMJD2A-Tudor Domain; Lysine-specific demethylase 4A (Homo sapiens), O75164; AlphaScreen JMJD2A-Tudor / H3K4me3 peptide binding; Potency, µM (series often up to 114 µM), for the others: at the top dose activity change, negative = inhibition, usual class: inhibitors; actives 4.4% (n = 390,000); AID 504339, 2011; also: potency is read from the fitted curve at half-maximal effect; % is scaled to controls: 0 for no effect and ±100 for the full control effect; nearly all actives have a fitted effect of over 50% in size
PI5P4Ka inh: qHTS for Inhibitors of phosphatidylinositol 5-phosphate 4-kinase (PI5P4K); actives 1.2% (n = 330,000); PI5P4Kalpha enzyme, ADP-Glo luminescence, 60 min; hits give low values; AID 652105, 2013; max response, %; Phosphatidylinositol 5-phosphate 4-kinase type-2 alpha (Homo sapiens), P48426; active = max response of -50% or lower; inconclusive = between -30% and -50%; inactive = -30% or higher; also: value at the top dose of about 77 µM; % is scaled to controls: 0 for no effect and ±100 for the full control effect
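Controls without substrate or without enzyme flank wells where PI5P4Kalpha converts substrate using 5 microM ATP (final). Incubation lasts 60 minutes at room temperature; ADP formed is read by ADP-Glo luminescence.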
BAZ2B block: qHTS Assay for Inhibitors of BAZ2B; Bromodomain adjacent to zinc finger domain protein 2B (Homo sapiens), Q9UIF8; AlphaScreen BAZ2B-H3K14Ac peptide displacement; Potency, µM (doses to about 114 µM), for the others: at the highest dose activity change, negative = inhibition, actives largely listed as inhibitors; actives 4.4% (n = 360,000); also: potency is read from the fitted curve at half-maximal effect; % is scaled to controls: 0 for no effect and ±100 for the full control effect; nearly all actives have a fitted effect of over 60% in size
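AlphaScreen luminescence quantifies BAZ2B engagement of H3K14Ac peptide; the protein and biotinylated peptide are both at 50 nM final, buffer PBS pH 7.4 with 0.01% Tween-20, all steps at room temperature.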
HP1b binding inh: HTS for Inhibitors of HP1-beta Chromodomain Interactions with Methylated Histone Tails; Potency, µM (top dose mostly 114 µM), without a hit: at the highest dose activity change, negative = inhibition, hits mostly inhibitors; actives 0.56% (n = 390,000); AlphaScreen HP1-beta / biotin-H3K9me3 peptide binding; Chromobox protein homolog 1 (Homo sapiens), P83916; also: potency is read from the fitted curve at half-maximal effect; nearly all actives have a fitted effect of over 70% in size
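HP1-beta protein (50 nM final) preincubated 30 min at room temperature with biotinylated H3(1-18)K9me3 peptide (50 nM) in PBS pH 7.4, 0.01% Tween-20, then compound added for 30 min. AlphaScreen streptavidin donor/nickel chelate acceptor beads (10 ug/mL final), 30 min dark, luminescence read.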
An asterisk follows results filed as active; ? = inconclusive; / = no result given; [ ] = remark or other dose. Sampled rows, rich in hits. Any-hit rate of the full collection: about 5.7%. Unless noted, calls follow the shape of the dose curve; as a rule, active = well fitted inhibition curve with a large enough effect; inconclusive = small, poorly fitted or top-dose-only effect; inactive = no such curve, though single readings can be large or run the other way.

SMILES	KDM4E inh	L3MBTL1 block	JMJD2A Tudor	PI5P4Ka inh	BAZ2B block	HP1b binding inh
CCOc1ccc(NC(=O)c2cc(S(=O)(=O)N3CCCCCC3)cn2C)cc1	/	/	-4%	/	-18%	29%[57 µM]
COCc1c(Br)c(C)nc2sc3c(=O)[nH]nnc3c12	/	/	-14%	-19	56µM*	29%
COc1ccccc1N1CCN(C(=O)c2ccc3[nH]c4c(c3c2)CC(C)CC4)CC1 (stereo unspecified)	-10%	-14%	?	2	40µM*	?
COc1ccccc1CNC(=O)c1cn(C)c(=O)c2cc(OC)c(OC)cc12	9%	/	13µM*	-26	-12%	2%
CN(C)/C=N/C(=S)Nc1ccc(Cl)cc1	-9%	-7%	-23%	0	-25%	5%
O=c1c2c3nc4ccccc4nc3n(-c3ccc4c(c3)OCCO4)c2ncn1C1CCCC1	?	3%	79µM*	-2	/	42%
CC1(CC(=O)N/N=C/c2cc(Br)c(O)cc2O)OCCO1	25µM*	14%	-20%	/	-8%	49%
Cc1cc(C)c(C)c(S(=O)(=O)ON2C(=O)c3ccccc3C2=O)c1C	?	7%	89µM*	-13	-39%	-32%
COc1cccc(/C=N/n2c(COc3ccccc3)n[nH]c2=S)c1	/	/	79µM*	-13	?	?
Cc1nnc(N/N=C/c2ccccc2O)n1N	-27%	/	?	1	40µM*	38%
CCOC(=O)N1CCN([N+]([O-])=NOc2cc(O/N=[N+](\[O-])N(CC)CC)c([N+](=O)[O-])cc2[N+](=O)[O-])CC1	/	/	-24%	/	/	18%
CCOc1ccc(N=C2NC(=O)C(CC(=O)Nc3ccc(OC)cc3)S2)cc1 (stereo unspecified)	12%	10%	-21%	3	-10%	19%
Cc1cc(C)n2ncc(C(=O)NCC(C)C)c2n1	/	/	1%	/	/	/
C/C=C\C=C\C(=O)Nc1cccc(C2=NOC3(C2)C[C@@H](C(N)=O)N(C(=O)C(c2ccccc2)c2ccccc2)C3)c1 (stereo partly specified)	-6%	/	-36%	-65*	?	15%
CN(C)c1ccc(/C=C2/C=C(c3ccc4c(c3)CCCC4)OC2=O)cc1	-2%	/	2.5µM*	6	?	?
Cc1cc(C)nc(NS(=O)(=O)c2ccc(NC(=S)NC(=O)c3cccnc3)cc2)n1	1%	-21%	-16%	1	-17%	-2%
CCOC(=O)C1(Cc2cccc(F)c2)CCN(Cc2nc(CC)[nH]c2C)CC1	-5%	-26%	50µM*	-1	?	-4%
N#Cc1nc(NCC2CC2)nc(Nc2ccccc2)n1	/	/	-6%	/	/	/
CC1=C(C(=O)Nc2ccc(C)cc2C)C(c2ccccc2C)n2ncnc2N1 (stereo unspecified)	/	/	-18%	/	-3%	7%[57 µM]
COc1ccc2cc(-c3[nH]ncc3CN3CCCN(c4ccccc4)CC3)ccc2c1	-24%	-15%	35µM*	3	32µM*	20µM*
Cc1cccc(C)c1-n1nnnc1C(c1ccnc2ccccc12)N(CCN(C)C)Cc1ccccc1 (stereo unspecified)	/	/	/	13	/	/
CCOC(=O)C1=C(C)N=c2sc(=Cc3ccc(OCC(=O)O)cc3)c(=O)n2C1c1ccc(SC)cc1 (stereo unspecified)	/	/	/	-18	/	/
COc1ccc(S(=O)(=O)Nc2c(C(=O)O)[nH]c3ccccc23)c(OC)c1	0%	-1%	?	3	?	9%
COc1ccc(S(=O)(=O)N2CCN(S(=O)(=O)c3ccc(OC)cc3)CC2)cc1	/	0%	-16%	/	-3%	/
CCn1c(=S)[nH]c2c(=O)n(C)c(=O)n(C)c21	/	/	5µM*	-69*	/	?

Screens: PubChem BioAssay, National Center for Advancing Translational Sciences (NCATS)
